# Measurements published in PubChem BioAssay AID1159580 (chemical genetic matrix, 2015).
# In all, about 5,500 compounds went through this assay and about 2,000 (36%) were called active. About 18% were inconclusive and are not listed. This is one part of the list. Values without a mark were called inactive. No stated cut-off is given here; in the data, active means normalized growth mostly below about 0.91 (no sharp cut-off); inconclusive means no clear call, values can overlap the other calls; inactive means mostly above about 0.92.
# Experiment: chemical genetic growth profiling, strain panel (AID 1159580);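 further: tested at 20 µM; growth read once vehicle control cultures reached saturation at 30 °C; 1 = growth at the plate median or of vehicle wells; lower values mean less growth of the strain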
# Settings: S. cerevisiae deletion strains, growth OD
smiles,measurement,setting,value
O=C(c1ccccc1)c1cc2c(cc1Br)OCCO2,normalized growth,"locus YAL013W, strain DEP1, active compounds read low",0.908 (active)
same,normalized growth,"locus YBR229C, strain ROT2, active compounds read low",0.953
same,normalized growth,"locus YDL101C, strain DUN1, active compounds read low",0.897 (active)
same,normalized growth,"locus YDL134C, strain PPH21, active compounds read low",0.942
same,normalized growth,"locus YDR150W, strain NUM1, active compounds read low",0.927
same,normalized growth,"locus YEL061C, strain CIN8, active compounds read low",0.904 (active)
same,normalized growth,"locus YGR078C, strain PAC10, active compounds read low",0.922 (active)
same,normalized growth,"locus YHR030C, strain SLT2, active compounds read low",0.304 (active)
same,normalized growth,"locus YHR087W, strain rtc3, active compounds read low",0.989
same,normalized growth,"locus YJR043C, strain POL32, active compounds read low",0.906 (active)
same,normalized growth,"locus YJR075W, strain HOC1, active compounds read low",0.93
same,normalized growth,"locus YKL190W, strain CNB1, active compounds read low",0.845 (active)
same,normalized growth,"locus YLR039C, strain RIC1, active compounds read low",0.486 (active)
same,normalized growth,"locus YLR058C, strain SHM2 (second series), active compounds read low",0.956
same,normalized growth,"locus YLR085C, strain ARP6, active compounds read low",0.419 (active)
same,normalized growth,"locus YLR262C, strain YPT6, active compounds read low",0.524 (active)
same,normalized growth,"locus YML094W, strain GIM5, active compounds read low",0.852 (active)
same,normalized growth,"locus YMR219W, strain ESC1, active compounds read low",0.952
same,normalized growth,"locus YMR263W, strain SAP30, active compounds read low",0.921
same,normalized growth,"locus YNL153C, strain GIM3, active compounds read low",0.91 (active)
same,normalized growth,"locus YNL298W, strain CLA4 (second series), active compounds read low",0.7 (active)
same,normalized growth,"locus YNL322C, strain KRE1, active compounds read low",0.955
same,normalized growth,"locus YNR030W, strain Alg12, active compounds read low",0.811 (active)
same,normalized growth,"locus YPL055C, strain LGE1, active compounds read low",0.845
same,normalized growth,"locus YPL241C, strain CIN2, active compounds read low",0.823 (active)
same,normalized growth,"locus YPR135W, strain CTF4, active compounds read low",0.445 (active)
